# Assay results taken from PubChem BioAssay AID624040 (The Scripps Research Institute Molecular Screening Center, 2012).
# The whole screen tested about 360,000 compounds, of which about 2,100 (0.58%) were called active. The full list was thinned out, with actives kept by preference. Values without a mark were called inactive.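 How the source made its calls: active means inhibition above a per-plate cutoff, the mean of that plate's test compounds plus 3 SD (cut at about 27% in these data); inactive means the rest.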
# Molecular target: Muscarinic acetylcholine receptor M5 (Homo sapiens) (UniProt P08912)
# Assay: human M5 muscarinic receptor antagonists, primary screen, CHO cells, Fluo-8 calcium fluorescence (AID 624040);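 further: 0% = acetylcholine EC80 with DMSO and 100% = DMSO without agonist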
# Settings: CHO-hM5 cells, ACh EC80, at 3 µM, active compounds read high
# Sequence of Muscarinic acetylcholine receptor M5 (Homo sapiens) (P08912 whole entry, looked up): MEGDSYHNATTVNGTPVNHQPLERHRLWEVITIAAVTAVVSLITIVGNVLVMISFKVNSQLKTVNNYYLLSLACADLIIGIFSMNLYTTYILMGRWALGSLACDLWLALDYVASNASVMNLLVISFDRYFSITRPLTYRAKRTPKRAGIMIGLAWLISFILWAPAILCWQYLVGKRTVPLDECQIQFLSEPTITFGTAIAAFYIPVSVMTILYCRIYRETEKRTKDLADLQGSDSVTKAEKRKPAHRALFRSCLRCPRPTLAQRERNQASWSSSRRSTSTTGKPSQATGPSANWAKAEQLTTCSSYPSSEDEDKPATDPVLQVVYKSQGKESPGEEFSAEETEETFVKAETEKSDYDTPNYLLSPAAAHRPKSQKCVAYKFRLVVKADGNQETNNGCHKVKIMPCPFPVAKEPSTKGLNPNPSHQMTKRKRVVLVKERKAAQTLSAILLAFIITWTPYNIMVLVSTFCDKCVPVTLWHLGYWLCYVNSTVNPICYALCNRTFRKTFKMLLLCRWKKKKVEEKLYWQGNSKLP
row,Structure (SMILES),inhibition
1,c1ccc2c(c1)OCC(CNc1ncnc3nc[nH]c13)O2 (configuration not stated),46.2% (active)
2,COc1cc(C(=O)NCc2nnc(SCC(=O)Nc3nc4ccc(C)cc4s3)o2)cc(OC)c1OC,-2.26%
3,C=CCC(NC(=O)Cc1ccccc1)C(=O)NCCC (configuration not stated),-3.26%
4,c1ccc2c(c1)CSc1sccc1C2=C1CCNCC1,99% (active)
5,COc1cccc(N(CC(=O)NCc2ccccc2)C(=O)CCC(=O)Nc2nccs2)c1,9.51%
6,COc1cc(NC(=O)c2ccccc2NS(=O)(=O)c2ccc(Cl)s2)cc(OC)c1,14.3%
7,CCc1nc2nc(C)c(NS(=O)(=O)c3ccc4c(c3)CCCC4)c(=O)n2[nH]1,17.6%
8,O=C(c1cc(COc2c(F)cccc2F)on1)N1CCSCC1,-3.86%
9,CN(C)Cc1ccccc1C1(O)c2ccccc2CSc2ccccc21 (configuration not stated),18.8%
10,COc1ccc(NC(=O)CN2C(=O)CSc3ccc(S(=O)(=O)N4CCC(C)CC4)cc32)cc1,-4.66%
11,Cc1ccc(NC2=C(Cl)C(=O)OC2OC(=O)c2ccccc2C)cc1 (configuration not stated),5.07%
12,CCOC12CC(C)(C)CC(C)(CC3=C1C(=O)CC(C)(C)C3)C2 (configuration not stated),-1.41%
13,COC(=O)/C(C#N)=C/c1occc1C,2.54%
14,CC(C)c1ccc(/C=C2\NC(=O)NC2=O)cc1,-18.6%
15,CSc1nccc(NC(=O)c2ccc(C(C)(C)C)cc2)n1,32.5% (active)
16,CCN(CC)C(=O)C1CCCN(Cc2cccc(Cl)c2)C1 (configuration not stated),2.81%
17,CC(=O)N1CCCc2cc(S(=O)(=O)N3CCCC(C(=O)N4CCN(c5cccc(Cl)c5)CC4)C3)ccc21 (configuration not stated),39.3% (active)
18,Nc1nnc(SCC(=O)Nc2ccc3nc(SCC(=O)Nc4ccccc4)sc3c2)s1,43.5% (active)
19,CC1CCC2(CC1)NC(=O)N(Cc1nnc(-c3cccs3)o1)C2=O (configuration not stated),8.17%
20,COc1cc(C(CCN2CCN(c3ccccc3)CC2)c2c(OC)cc(OC)c3ccc(=O)oc23)cc(OC)c1OC (configuration not stated),17%
21,CCC(C(=O)OCC(=O)Nc1ccc(C(=O)Nc2ccc(OC)cc2)cc1)c1ccccc1 (configuration not stated),36.3% (active)
22,O=C(Cc1ccc(S(=O)(=O)N2CCOCC2)s1)NCCOc1ccccc1F,-4.35%
23,N#Cc1c(NC(=O)c2ccc(N3CCOCC3)c([N+](=O)[O-])c2)sc2c1CCCC2,2.95%
24,CCOc1ccc(OCc2ccc(C(=O)N(C)c3ccccc3)o2)cc1,8.29%
25,CC(C)(C)NC(=O)NC(=O)COC(=O)CCC1CCCCC1,-5.64%
26,C[C@H](NC(=O)c1[nH]cnc1C(=O)Nc1nccs1)c1ccccc1,11.9%
27,COc1ccc(CCNc2nc(C)cc(C)n2)cc1OC,1.9%
